For five molecules, growth inhibition results are on record in PubChem BioAssay (NCI).

About 79,000 compounds went through this panel and 15% of them were active in at least one assay; those are over-represented in the sample as a whole. Unmarked numbers belong to inactive results. Calls of active or inactive are those of the source. Rule as the data show it: active = growth inhibition above about 70%; inactive = the rest.

The nature of test [1]: NCI Yeast Anticancer Drug Screen. Data for the rad50 strain (AID 155).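 Also: 0% = growth of vehicle-only cultures of the same strain.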 As to conditions: S. cerevisiae rad50 strain growth inhibition, hits give high values. The method, boiled down: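 Yeast carrying a defined DNA repair defect were exposed to test compounds, and growth was compared with vehicle-treated controls to give percent inhibition.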
Test [2] is described as follows: NCI Yeast Anticancer Drug Screen. Data for the mec2-1 strain (AID 157). Conditions: S. cerevisiae mec2-1 strain, hits give high values. The method, boiled down:
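Readout is yeast growth inhibition, normalised to vehicle-treated controls, in the mec2-1 strain exposed to compound.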

Test [3] is described as follows: NCI Yeast Anticancer Drug Screen. Data for the sgs1 mgt1 strain (AID 161).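 Also: 0% = growth of cultures given vehicle only.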 As to conditions: S. cerevisiae sgs1 mgt1 strain, hits give high values. An outline of the steps: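 Growth of a repair-deficient yeast mutant was monitored after compound treatment and expressed as inhibition relative to vehicle-treated cultures.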
Test [4] is described as follows: NCI Yeast Anticancer Drug Screen. Data for the cln2 rad14 strain (AID 165).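 Also: 0% = growth equal to vehicle treated cultures.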 Conditions: S. cerevisiae cln2 rad14 strain, hits give high values. The method, boiled down: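 Relative to vehicle controls, growth inhibition of compound-treated cln2 rad14 yeast was recorded.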
Test [5] can be described thus: NCI Yeast Anticancer Drug Screen. Data for the bub3 strain (AID 167). As to conditions: S. cerevisiae bub3 mutant strain, hits give high values. The method, boiled down:
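Compounds were applied to a genetically altered yeast strain carrying a cell-cycle control defect. Growth inhibition was scored against vehicle-treated controls.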

The nature of test [6]: NCI Yeast Anticancer Drug Screen. Data for the mlh1 rad18 strain (AID 175). Conditions: S. cerevisiae mlh1 rad18 strain growth inhibition, hits give high values. An outline of the steps: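 Test agents were incubated with a yeast strain of defined genotype (DNA damage repair defect). Inhibition of growth was derived by comparison with vehicle-exposed cultures.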
The mark [7] stands for this setting: at 5.0 µM (retest, dose inferred, filed as 0.5).
[8] abbreviates: at 50.0 µM (retest, dose inferred, filed as 5.0).

In the case of `Sc1c(Br)cc(Br)cc1Br.[Ag]`, the growth inhibition was 7% in test [1] (setting [7]); 99% (active) in test [1] (setting [8]); 31.6% in test [1] (at 50.0 µM); 6% in test [2] (setting [7]); 100% (active) in test [2] (setting [8]); 30.9% in test [2] (at 50.0 µM). The growth inhibition is 26% in test [3] (setting [7]); 99% (active) in test [3] (setting [8]); 72.4% (active) in test [3] (at 50.0 µM); 6% in test [4] (setting [7]); 99% (active) in test [4] (setting [8]); 14.6% in test [4] (at 50.0 µM). The growth inhibition is -1% in test [5] (setting [7]); 100% (active) in test [5] (setting [8]); 30.7% in test [5] (at 50.0 µM); 19% in test [6] (setting [7]); 99% (active) in test [6] (setting [8]); 59.5% in test [6] (at 50.0 µM).

`Cc1cnc2c(c1C)C(=O)c1ccccc1C2=O`: the growth inhibition was 27% in test [1] (setting [7]); 92% (active) in test [1] (setting [8]); 64.4% in test [1] (at 50.0 µM); 26% in test [2] (setting [7]); 88% (active) in test [2] (setting [8]); 50.2% in test [2] (at 50.0 µM). The growth inhibition was 27% in test [3] (setting [7]); 81% (active) in test [3] (setting [8]); 87% (active) in test [3] (at 50.0 µM); 27% in test [4] (setting [7]); 75% (active) in test [4] (setting [8]); 83.1% (active) in test [4] (at 50.0 µM). The growth inhibition is 32% in test [5] (setting [7]); 91% (active) in test [5] (setting [8]); 84.1% (active) in test [5] (at 50.0 µM); 26% in test [6] (setting [7]); 92% (active) in test [6] (setting [8]); 89.3% (active) in test [6] (at 50.0 µM).

As to `COc1cc(OC)c(C(c2cc3c(cc2O)OCO3)N2CCOCC2)c(OC)c1` (stereo not given), the growth inhibition in test [1] (setting [7]) was 2%; in test [1] (setting [8]) it was 99% (active); in test [1] (at 50.0 µM), 57.9%; in test [2] (setting [7]) it was 2%; in test [2] (setting [8]), 98% (active); in test [2] (at 50.0 µM), 61.1%. In addition, the growth inhibition in test [3] (setting [7]) was -1%; in test [3] (setting [8]), 98% (active); in test [3] (at 50.0 µM) it was 50.3%; in test [4] (setting [7]) it was 0%; in test [4] (setting [8]), 99% (active); in test [4] (at 50.0 µM), 23.7%. The growth inhibition in test [5] (setting [7]) is 5%; in test [5] (setting [8]), 99% (active); in test [5] (at 50.0 µM), 18.8%; in test [6] (setting [7]), -2%; in test [6] (setting [8]) it was 99% (active); in test [6] (at 50.0 µM), 63.2%.

`O=C(Nc1ccc(C2=NCCN2)cc1)c1ccc(C(=O)Nc2ccc(C3=NCCN3)cc2)c(Cl)c1`: the growth inhibition is 42% in test [1] (setting [7]); 97% (active) in test [1] (setting [8]); 51.2% in test [1] (at 50.0 µM); 25% in test [2] (setting [7]); 98% (active) in test [2] (setting [8]); 78.7% (active) in test [2] (at 50.0 µM). In addition, the growth inhibition is 57% in test [3] (setting [7]); 99% (active) in test [3] (setting [8]); 76% (active) in test [3] (at 50.0 µM); 43% in test [4] (setting [7]); 96% (active) in test [4] (setting [8]); 80% (active) in test [4] (at 50.0 µM). Further, the growth inhibition is 54% in test [5] (setting [7]); 98% (active) in test [5] (setting [8]); 68.5% in test [5] (at 50.0 µM); 35% in test [6] (setting [7]); 95% (active) in test [6] (setting [8]); 87.8% (active) in test [6] (at 50.0 µM).

For the molecule `CN(C)CC1CCCCCC(Br)C1=O` (stereo not given), the growth inhibition in test [1] (setting [7]) was 18%; in test [1] (setting [8]), 78% (active); in test [1] (at 50.0 µM) it was 63.9%; in test [2] (setting [7]), 14%; in test [2] (setting [8]), 80% (active); in test [2] (at 50.0 µM), 70.2% (active). In addition, the growth inhibition in test [3] (setting [7]) is 11%; in test [3] (setting [8]), 92% (active); in test [3] (at 50.0 µM) it was 84% (active); in test [4] (setting [7]), 12%; in test [4] (setting [8]), 69%; in test [4] (at 50.0 µM) it was 91.5% (active). Moreover, the growth inhibition in test [5] (setting [7]) was -7%; in test [5] (setting [8]), 21%; in test [5] (at 50.0 µM), 7.05%; in test [6] (setting [7]), 55%; in test [6] (setting [8]), 96% (active); in test [6] (at 50.0 µM), 91% (active).
